About 83,000 compounds went through this panel and 20% of them were active in at least one assay; those are over-represented in the sample as a whole.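 Note: values are percent growth. 100 is the growth of untreated cells, values between 100 and 0 indicate rising inhibition; between -100 and 0 indicates cell death.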 Values without a mark were called inactive. Calls of active or inactive are those of the source. Rule for the calls: active = growth percent below 10; inactive = the rest.
Each compound was assayed on HL-60(TB) leukemia (assay: NCI-60 one-dose screen, 48 h (100 = growth as untreated, 0 = no growth, -100 = all killed)). Settings: 10 µM unless noted.
For COCn1c(C(=O)OC)cc2oc(/C=C3/SC(=S)N(N)C3=O)cc21, the growth was 76.9%.
O=C(Cn1cc(CSc2nc3ccccc3o2)nn1)Nc1ccc(F)cc1F gave a growth of 102%.
For CCN(CC)c1ccc(-c2cc(-c3cc(OC)c(OC)c(OC)c3)nc(N3CCOCC3)c2C#N)cc1, the growth was -43.4% (active).
Work on O=C1OCCCCCCCCCC#Cc2ccccc21 yielded a growth of 88.7%.
COc1cc([C@H](C)c2ccc3ccccc3c2)cc(OC)c1OC was tested, and the growth was -5.85% (active).
N#C/C(=C\c1ccc(-c2cccc(C(F)(F)F)c2)o1)c1nc(-c2ccco2)cs1 was tested, and the growth was 101%.
With Cc1c(CC(=O)OCCO)cc(-c2ccc(Cl)cc2)n1-c1ccccc1 the growth was 95.7%.
N/C(=N\N=C\c1ccc2c(c1)OCO2)N/N=C\c1ccc2c(c1)OCO2 was tested, and the growth was 80%.
Nc1c(C(=O)Nc2cccc3cnccc23)sc2nc3c(cc12)CN(Cc1ccccc1)CC3 gave a growth of 101%.
Cn1cc(-c2csc(-c3cn(CCO)c4ccc(F)cc34)n2)c2cccnc21 was tested, and the growth was 50.2%.
For COc1ccc2c(c1)C(=O)/C(=C/c1cccc(OCC(=O)Nc3nc4c(s3)CCCC4)c1)O2, the growth was -70.8% (active).
Cc1nc2cc(-n3c(-c4ccc(F)cc4)nc4ccccc4c3=O)ccc2n1Cc1ccccc1 gave a growth of 57.7%.
In the case of CCNCCCCNCCCCNCCCCNCCCCNCC, the growth is reported as 127%.
In the case of COc1ccc(CSc2nnc(SCC(=O)Nc3ccc(Cl)cc3)s2)cc1, the growth is reported as 56.9%.
CCOc1cccc(NC2=C(Br)C(=O)C(C)=C(C)C2=O)c1 was tested, and the growth was -12.5% (active).

Source: PubChem BioAssay (NCI)
